Results taken from PubChem BioAssay AID1159580 (chemical genetic matrix, 2015).
Among all 5,500 compounds or so, about 2,000 (36%) were called active. Not shown: some 18% with an inconclusive outcome. Rule as the data show it: active = normalized growth mostly below about 0.91 (no sharp cut-off); inconclusive = no clear call, values can overlap the other calls; inactive = mostly above about 0.92. This is one part of the list.

Assay: chemical genetic growth profiling, strain panel (AID 1159580);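 also: tested at 20 µM; growth read once vehicle control cultures reached saturation at 30 °C; 1 = growth at the plate median or of vehicle wells; lower values mean less growth of the strain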
Settings: S. cerevisiae deletion strains, growth OD

Measured: normalized growth

COc1ccc(CN2CSC(=S)N(Cc3ccc(OC)cc3)C2)cc1
inactive: locus YAR019C, strain CDC15, stronger effect = lower value 0.952 | locus YBL105C, strain PKC1, stronger effect = lower value 0.98 | locus YBR135W, strain CKS1, stronger effect = lower value 0.972 | locus YBR136W, strain MEC1, stronger effect = lower value 0.968 | locus YBR160W, strain CDC28, stronger effect = lower value 0.974 | locus YDL017W, strain CDC7, stronger effect = lower value 0.981 | locus YDL028C, strain MPS1, stronger effect = lower value 0.951 | locus YDL101C, strain DUN1, stronger effect = lower value 0.992 | locus YDL108W, strain KIN28, stronger effect = lower value 0.955 | locus YDL132W, strain cdc53, stronger effect = lower value 0.966 | locus YDL214C, strain PRR2, stronger effect = lower value 0.937 | locus YDR052C, strain DBF4, stronger effect = lower value 0.975 | locus YDR054C, strain cdc34, stronger effect = lower value 0.961 | locus YDR226W, strain ADK1, stronger effect = lower value 0.961 | locus YDR477W, strain SNF1, stronger effect = lower value 0.958 | locus YER123W, strain YCK3, stronger effect = lower value 0.891 | locus YER133W, strain GLC7, stronger effect = lower value 0.946 | locus YFL009W, strain cdc4, stronger effect = lower value 0.957 | locus YFL029C, strain CAK1, stronger effect = lower value 0.95 | locus YFR003C, strain YPI1, stronger effect = lower value 0.967 | locus YFR019W, strain FAB1, stronger effect = lower value 0.961 | locus YFR028C, strain CDC14, stronger effect = lower value 0.957 | locus YGR040W, strain KSS1, stronger effect = lower value 0.947 | locus YGR052W, strain FMP48, stronger effect = lower value 0.996 | locus YGR092W, strain DBF2, stronger effect = lower value 0.864 | locus YHR030C, strain SLT2, stronger effect = lower value 0.97 | locus YHR079C, strain IRE1, stronger effect = lower value 0.908 | locus YHR082C, strain KSP1, stronger effect = lower value 0.999 | locus YHR205W, strain SCH9, stronger effect = lower value 0.891 | locus YIL147C, strain SLN1, stronger effect = lower value 0.95 | locus YJL095W, strain BCK1, stronger effect = lower value 0.981 | locus YJL128C, strain PBS2, stronger effect = lower value 0.952 | locus YJL157C, strain FAR1, stronger effect = lower value 0.954 | locus YJR016C, strain ILV3, stronger effect = lower value 0.965 | locus YJR066W, strain TOR1 (second series), stronger effect = lower value 0.94 | locus YJR066W, strain TOR1, stronger effect = lower value 0.998 | locus YKL048C, strain ELM1, stronger effect = lower value 0.958 | locus YKL067W, strain YNK1, stronger effect = lower value 0.954 | locus YKL101W, strain HSL1, stronger effect = lower value 0.94 | locus YKL193C, strain SDS22, stronger effect = lower value 0.964 | locus YKL203C, strain TOR2, stronger effect = lower value 0.989 | locus YLR113W, strain HOG1, stronger effect = lower value 0.91 | locus YLR133W, strain CKI1, stronger effect = lower value 0.961 | locus YLR403W, strain SFP1, stronger effect = lower value 0.927 | locus YML070W, strain DAK1, stronger effect = lower value 0.935 | locus YMR001C, strain CDC5, stronger effect = lower value 0.978 | locus YMR205C, strain PFK2 (second series), stronger effect = lower value 0.945 | locus YMR277W, strain FCP1, stronger effect = lower value 0.97 | locus YNL006W, strain LST8, stronger effect = lower value 0.945 | locus YNL020C, strain ARK1, stronger effect = lower value 0.94 | locus YNL161W, strain CBK1, stronger effect = lower value 0.987 | locus YNL183C, strain NPR1, stronger effect = lower value 0.951 | locus YNL207W, strain RIO2, stronger effect = lower value 0.964 | locus YNL222W, strain SSU72, stronger effect = lower value 0.966 | locus YNL307C, strain MCK1 (second series), stronger effect = lower value 0.905 | locus YOL078W, strain AVO1, stronger effect = lower value 0.967 | locus YOL136C, strain PFK27, stronger effect = lower value 0.956 | locus YOR061W, strain CKA2, stronger effect = lower value 0.939 | locus YOR119C, strain RIO1, stronger effect = lower value 0.985 | locus YOR231W, strain MKK1, stronger effect = lower value 0.937 | locus YOR329C, strain SCD5, stronger effect = lower value 0.979 | locus YPL031C, strain PHO85, stronger effect = lower value 0.95 | locus YPL153C, strain RAD53, stronger effect = lower value 0.931 | locus YPL204W, strain HRR25, stronger effect = lower value 0.931 | locus YPL209C, strain IPL1, stronger effect = lower value 0.966 | locus YPL256C, strain CLN2, stronger effect = lower value 0.953 | locus YPR025C, strain CCL1, stronger effect = lower value 0.98 | locus YPR106W, strain ISR1, stronger effect = lower value 0.983 | locus YPR111W, strain DBF20, stronger effect = lower value 0.979 | strain NNK1, stronger effect = lower value 0.984 | strain TSCII, stronger effect = lower value 0.964
